Data reported in PubChem BioAssay AID1918990 (ICCB-Longwood Screening Facility, Harvard Medical School, 2023).
Screen size: about 29,000 compounds; about 85 (0.3%) were called active.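 How the source made its calls: active means replicate mean overnight rise in green fluorescent reporter signal, 3 or more SD over negative controls; inactive means the rest.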 This excerpt belongs to a sample that is enriched for actives. Square brackets hold non-standard residues; d marks the D form. Side chains are listed from the residue outwards. Peptide text beside a SMILES is read from it. * marks the point of attachment. X1 = CCC(C)C(N)C1=NC(C(=O)*)CS1; Orn = NCCC[CH](N)C(=O)O

test: fixK promoter GFP reporter activation – B. multivorans, primary screen (AID 1918990); conditions: 18 h, active compounds read high

z-score, inactive:
COc1cccc(CNC(=O)C2CCC(CNS(=O)(=O)c3cccs3)CC2)c1 (configuration not stated) -0.11
CCCOc1ccc(CNC(=O)C2CCN(c3nn4c(=O)cc(C)nc4s3)CC2)cc1 0.43
CCOC(=O)c1ccc(NC(=O)CC2C(=O)N(c3cccc(OC)c3)C(=O)N2C2CCCCC2)cc1 (configuration not stated) -0.28
COCCNC(=O)c1cc(-c2cccc(Cl)c2)on1 1.09
O=C1CC(c2nnc(Cc3ccc(Cl)cc3)o2)CN1c1ccccc1 (configuration not stated) 0.07
CN1C(=O)c2[nH]nc(-c3ccc(F)cc3)c2C1c1ccccn1 (configuration not stated) 0.33
CCOC(=O)c1cc2c(=O)n3ccccc3nc2n(CCCOC)c1=NC(=O)C(C)(C)Oc1ccc(Cl)cc1 -0.51
O=C1N(Cc2ccccc2)c2ccc(Cl)cc2C1(O)c1c[nH]c2ccccc12 (configuration not stated) -2.44
CCN1CCc2nc3sc(C(=O)Nc4ccccc4OC(F)(F)F)c(N)c3cc2C1 -0.04
COC(=O)c1c(NC(=O)c2cc(=O)c3c(C)cc(C)cc3o2)sc2c1CCCC2 -1.12
Cn1c(=O)c2c(nc(SCC(=O)Nc3ccc(F)cc3)n2Cc2ccc(Cl)cc2)n(C)c1=O -2.04
CCn1c(=O)c(=O)n(CC)c2cc(N3CCCCC3)c(NC(=O)c3cccc(F)c3)cc21 0.36
COc1ccc(OC)c(-c2nc(CN3CCNC(=O)CC3)c(C)o2)c1 -1.03
CC(C)c1ccc2oc(-c3cc(NC(=O)c4cccs4)ccc3Cl)nc2c1 0.16
Cc1ccc(C(=O)NCCc2nc(N)cc(=O)[nH]2)n1C(F)F -0.52
COc1cc(C2c3c(oc4ccccc4c3=O)C(=O)N2c2nc(C)c(C)s2)ccc1O (configuration not stated) -1
Cc1cc(C)nc(CCNC(=O)N(Cc2ccncc2)CC2CCC(=O)N2)n1 (configuration not stated) 0.83
CN(C)C(=O)N1CCC(C(=O)NC2COCC2Cc2ccncc2)CC1 (configuration not stated) -2.62
CC(C)CC(=O)C1CCCN(C(=O)c2ccc(N3CCC(O)CC3)nc2)C1 (configuration not stated) 0.49
Cc1cccc(NC(=O)C2CCCN2S(=O)(=O)c2cccc3nsnc23)c1C (configuration not stated) 0.05
CN1CCN(CC2(CNC(=O)CN(C)Cc3cccnc3)CC2)CC1 -0.08
CCCCOCC(=O)N1CCCC(c2ccn(CC(=O)O)n2)C1 (configuration not stated) -2.17
CCC(=O)N1CCc2cc(S(=O)(=O)NCCC(=O)Nc3cccc(C)c3C)ccc21 -0.9
COc1cccc(NC(=O)C2CCN(c3cc(C)nc4c(-c5ccc(Cl)cc5)c(C)nn34)CC2)c1 -0.45
COCC1C(NS(=O)(=O)c2ccc(F)cc2C)C2CCOC21 (configuration not stated) -0.38
COc1cc2nc(NCC(C)c3ccccc3)n3nc(-c4ccccc4)nc3c2cc1OC (configuration not stated) -0.67
O=C(CSc1nnc(CNC(=O)c2ccccc2)n1-c1ccc(F)cc1)Nc1ccccc1F -1.09
COCCCCCC(=O)N1CC(O)C(Cc2cnccn2)C1 (configuration not stated) 0
Cc1ccc(S(=O)(=O)N2CCCC(C(=O)CCc3ccccc3)C2)s1 (configuration not stated) -1.15
COc1cc(NS(=O)(=O)c2cccs2)cc(OC)c1 -1.05
COc1ccc(NC(=O)CSc2nc3ncccc3[nH]2)c(OC)c1 1.38
c1ccc(-c2noc(CCn3ccnc3-c3cnsc3)n2)nc1 0.47
CC(=O)N1CCCCC1C(=O)Nc1cccc(-n2cccn2)c1 (configuration not stated) -4.62
CCOc1ccc(-c2cc3nc(C4CCN(C(=O)OC(C)(C)C)CC4)c(C(=O)Nc4cccc(CC)c4)cn3n2)cc1 -0.21
Cc1ccc2nc(-c3ccc(O)cc3)c(Nc3ccc4c(c3)OCO4)n2c1 0.53
CCOc1ccccc1C(=O)NC1(C(F)(F)F)NC(=O)N(CCc2ccc(OC)c(OC)c2)C1=O (configuration not stated) -3.27
Cc1ccc(C)c(Nc2nnc(-c3ccc(C)c(S(=O)(=O)N4CCCCC4)c3)c3ccccc23)c1 -0.47
CCC(C)C(N)C1=NC(C(=O)NC(CC(C)C)C(=O)NC(CCC(=O)O)C(=O)NC(C(=O)NCCCCC2NC(=O)C(CC(N)=O)NC(=O)C(CC(=O)O)NC(=O)C(Cc3cnc[nH]3)NC(=O)C(Cc3ccccc3)NC(=O)C(C(C)CC)NC(=O)C(CCCN)NC2=O)C(C)CC)CS1 (stereo not drawn) (cyclo(DNK([Ile-Glu-Leu-X1])[Orn]IFH); configuration not given here) -0.77
CN(Cc1ccccc1)C(=O)c1cc2c(=O)n(C)c3ccccc3c2s1 0.14
CCOC(=O)c1c(NC(=O)/C(C#N)=C/c2ccccc2)sc2c1CCC2 -0.67
CC(=O)c1ccc(N2CCN(c3nc4c(S(=O)(=O)c5ccccc5)nnn4c4ccc(Cl)cc34)CC2)cc1 0.23
CC1CCCCN1Cc1c(O)ccc2c(=O)c(-c3cccc(Cl)c3)c(C(F)(F)F)oc12 (configuration not stated) -3.67
CC(=O)c1c(C)n(S(=O)(=O)c2ccc(Cl)cc2)c2ccc(NS(=O)(=O)c3ccc(Cl)cc3)cc12 -0.71
CCCSc1ncc(Cl)c(C(=O)Nc2c(C(=O)Nc3ccccc3)oc3ccccc23)n1 -0.41
Cc1cccc2nc(-c3ccc(Cl)s3)c(Nc3ccc4c(c3)OCCO4)n12 0.38
Cc1ccn2c(Nc3ccc4c(c3)OCCO4)c(-c3ccc(C)s3)nc2c1 0.86
CCOC(=O)c1c(NC(=O)COc2cc(C)ccc2C(C)C)sc(C)c1C -0.34
Cn1c(=O)c2sccc2n2c(CCC(=O)NCc3ccccc3Cl)nnc12 -0.54
COc1ccc(CNC(=O)Cc2coc3ccc(C(C)C)cc23)cc1 -1.14
Cn1c(C2CCN(C(=O)CSc3nnc(N)s3)CC2)nc2ccccc21 0.47
O=C(CSc1nc(-c2cccc(F)c2)[nH]c1-c1ccccc1)Nc1ccc2c(c1)OCO2 -0.24
COc1cc(Br)cc2cc(S(=O)(=O)c3ccccc3)c(=O)oc12 -0.19
